From PubChem BioAssay
FLuc modulator = inhibits or activates purified firefly luciferase, miR-21 counter-screen; P08659; purified FLuc, Km substrates, luminescence inhibition; Potency, µM (series often up to 57.5 µM), for the others: at the highest dose activity change, negative = inhibition, usual class: inhibitors; actives 6.9% (n = 360,000); AID 588342;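 note: plate controls were vehicle for no effect and reference inhibitor for full effect; nearly all actives have a fitted effect of over 55% in size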
Target sequence (P08659 whole entry, looked up): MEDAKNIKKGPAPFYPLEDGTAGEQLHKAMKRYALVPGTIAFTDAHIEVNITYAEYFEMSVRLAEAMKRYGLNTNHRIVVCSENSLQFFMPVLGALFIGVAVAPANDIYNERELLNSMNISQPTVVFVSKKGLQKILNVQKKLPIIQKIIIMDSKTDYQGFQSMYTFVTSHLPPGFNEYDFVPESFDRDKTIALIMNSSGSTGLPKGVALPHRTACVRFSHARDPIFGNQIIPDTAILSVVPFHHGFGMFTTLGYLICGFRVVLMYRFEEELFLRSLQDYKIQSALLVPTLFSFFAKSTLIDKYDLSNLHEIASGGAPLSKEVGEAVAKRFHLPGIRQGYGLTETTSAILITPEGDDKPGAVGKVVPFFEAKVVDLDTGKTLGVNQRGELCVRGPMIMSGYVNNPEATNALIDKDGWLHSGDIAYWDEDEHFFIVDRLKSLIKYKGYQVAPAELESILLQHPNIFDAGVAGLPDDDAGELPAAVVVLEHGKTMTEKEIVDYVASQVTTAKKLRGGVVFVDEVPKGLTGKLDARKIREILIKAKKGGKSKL
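Biochemical qHTS of compounds, final roughly 60 µM downward over six points, against 10 nM purified firefly luciferase using Km concentrations of substrates (10 uM D-luciferin, 10 uM ATP) in Tris acetate pH 7.5 buffer; luminescence output.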
SMN2 splice up = enhancers of SMN2 splice variant expression; HEK293 SMN2-luciferase splicing reporter, luminescence, 30-36 h; Potency, µM (titrated, usually from 46.1 µM), inactives show top-dose activity change, positive = activation, actives largely listed as activators; actives 2.8% (n = 210,000); AID 1458; note: % of control where 0% means no effect; nearly all actives have a fitted effect of over 55% in size
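HEK293 cells carry an SMN2 […]–luciferase reporter in which exon 7 inclusion puts luciferase in frame. Cells were plated 10-12 h before compound addition, then incubated 30-36 h at 37C. ONE-Glo luminescence was read; sodium butyrate at 4.5 mM final served as control.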
Luc counter = blocks Kinase-Glo luciferase, a counter-screen artifact; Q27757; Kinase-Glo luciferase, ATP luminescence, 8 min; Potency, µM (doses to about 38.3 µM), for inactives: at the highest dose activity change, negative = inhibition, most hits filed as inhibitors; actives 0.28% (n = 200,000); note: % is set by controls: 0 for no effect and ±100 for the full control effect; nearly all actives have a fitted effect of over 60% in size
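Compound is pinned into ATP-containing buffer (10 uM ATP, imidazole pH 7.2, 7 mM MgCl2). Kinase-Glo luciferase reagent is then added. Light output is recorded following an 8-min room-temperature incubation.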
NPC1 prom act = NPC1 promoter activation. Huh7 NPC1 promoter luciferase reporter, 24 h. Potency, µM (doses to about 9.22 µM), for the others: at the top dose activation, usual class: activators. actives 2.4% (n = 320,000); note: % of control where 0% means no effect; nearly all actives have a fitted effect of over 60% in size
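Cells: Huh7 expressing luciferase under the NPC1 promoter, 1500/well. Seeded 2 h, compound added, incubated 24 h at 37 °C. Luciferase reagent, 10 min ambient, then luminescence.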
Rab9 prom act = Rab9 promoter activation; actives 2.8% (n = 320,000); AID 485297; Huh7 Rab9 promoter-luciferase reporter, luminescence, 24 h; Potency, µM (titrated, usually from 9.22 µM), without a hit: at the top dose activation, negative = inhibition, most hits filed as activators; note: % of control where 0% means no effect; nearly all actives have a fitted effect of over 60% in size
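Stable Rab9-luc Huh7, 1500 cells/well, 2 h settle; cmpd in DMSO, 24 h, 37 °C/5% CO2; luciferase reagent 10 min RT; luminescence.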
ELG1 genotox = induces genotoxicity in HEK293T cells with luciferase-tagged ELG1 | HEK293T ELG1-luciferase reporter, luminescence, 16 h | Potency, µM (top dose mostly 46 µM), for inactives: at the highest dose activity change, positive = activation, actives largely listed as activators | actives 1.3% (n = 330,000); note: % of control where 0% means no effect; nearly all actives have a fitted effect of over 60% in size
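Genotoxic stress is detected as increased luminescence from luciferase-tagged ELG1 in HEK293T cells, measured with ONE-Glo after a 16 hr treatment at 37 °C.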
* marks the source's active call; other numbers are inactive results; [ ] = remark or other dose. A selection: hits, their analogues and other compounds. The true share with any hit is near 7.4%. Calls come from the whole dose curve; as a rule, active = well fitted curve in the direction sought with a large enough effect; inconclusive = small, poorly fitted or top-dose-only effect, or another doubt; inactive = no such curve, though single readings can be large; an effect the other way counts as inactive or inconclusive. Potency is the fitted concentration of half-maximal effect.

O=C(Nc1ccc2c(c1)CCC2)C1COc2ccccc2O1 (stereo not given) was read as FLuc modulator 19µM*, SMN2 splice up 16µM*, Luc counter -4%, NPC1 prom act 4µM*, Rab9 prom act 2.5µM* and ELG1 genotox 21µM*.
For CC(C)C[C@H](NC(=O)[C@H](CCCCN)NC(=O)[C@H](CCCNC(=N)N)NC(=O)[C@H](C)NC(=O)[C@H](CO)NC(=O)[C@H](CCCCN)NC(=O)[C@H](CCCNC(=N)N)NC(=O)[C@H](C)NC(=O)CNC(=O)[C@@H](NC(=O)[C@H](Cc1ccccc1)NC(=O)CNC(=O)CNC(=O)[C@@H](N)Cc1ccccc1)[C@H](C)O)C(=O)N[C@@H](C)C(=O)N[C@@H](CC(N)=O)C(=O)N[C@@H](CCC(N)=O)C(=O)O the results were SMN2 splice up 2%.
For N#C/C(C(=O)N1CCCCC1)=C1\Nc2ccccc2S1 the results were FLuc modulator 11µM*, SMN2 splice up 18µM*, Luc counter -2%, NPC1 prom act inconclusive, Rab9 prom act 2.8µM* and ELG1 genotox inconclusive.
For Clc1nc(-c2ccccn2)nc2scc(-c3ccccc3)c12 the results were FLuc modulator 0.38µM*, SMN2 splice up 5.6µM*, Luc counter -15%, NPC1 prom act inconclusive, Rab9 prom act 4.5µM* and ELG1 genotox inconclusive.
For Cc1ccc(C(=O)Nc2ccc(SC(F)F)cc2)s1 the results were FLuc modulator 6.7µM*, SMN2 splice up 7.1µM*, Luc counter -1%, NPC1 prom act 2.8µM*, Rab9 prom act 1.3µM* and ELG1 genotox inconclusive.
Screening COc1ccc(C(C(=O)NC2CCCC2)N(CCCO)C(=O)c2snc(C(N)=O)c2N)cc1 (stereo not given) returned FLuc modulator -2%, NPC1 prom act -5%, Rab9 prom act -7% and ELG1 genotox -4%.
For O=C1CCC(=O)N1c1ccc(CSc2nc3ccccc3[nH]2)cc1 the results were FLuc modulator inconclusive, SMN2 splice up -9%, Luc counter -8%, NPC1 prom act 13%, Rab9 prom act 22% and ELG1 genotox inconclusive.
Cc1nn2c(N)c(C#N)cnc2c1-c1ccccc1 was read as FLuc modulator inconclusive, SMN2 splice up 7%, Luc counter -1%, NPC1 prom act 2%, Rab9 prom act 8% and ELG1 genotox inconclusive.
For O=C(N/N=C/c1ccc(Br)s1)c1ccccn1 the results were FLuc modulator 4.8µM*, SMN2 splice up 3.5µM*, Luc counter inconclusive, NPC1 prom act 2.8µM*, Rab9 prom act 1.4µM* and ELG1 genotox 9.2µM*.
Screening O=C(Nc1ccc(N2CCCCCC2)cc1)c1ccccc1Cl returned FLuc modulator 11µM*, SMN2 splice up 14µM*, Luc counter -3%, NPC1 prom act 21%, Rab9 prom act inconclusive and ELG1 genotox inconclusive.
`CC(=O)Nc1ccc(NC(=O)c2cc(-n3cnnc3)ccc2Cl)cc1` gave FLuc modulator 0%, SMN2 splice up -6%, Luc counter 0%, NPC1 prom act -7%, Rab9 prom act 0% and ELG1 genotox -2%.
Screening Nc1c(-c2ccc(Cl)cc2)cnc2c(-c3ccccc3)cnn12 returned FLuc modulator 0.48µM*, NPC1 prom act 0.32µM*, Rab9 prom act 1.3µM* and ELG1 genotox 1.6µM*.
`COc1ccc(C(=O)c2no[n+]([O-])c2C(=O)c2ccc(OC)cc2)cc1` gave FLuc modulator -3%, SMN2 splice up -95%, Luc counter 3%, NPC1 prom act -1%, Rab9 prom act -1% and ELG1 genotox 3%.
For O=C(Nc1ccc(N2CCN(C(=O)c3ccccc3)CC2)c(Cl)c1)c1ccc(Br)o1 the results were FLuc modulator -1%, SMN2 splice up -42%, Luc counter -4%, NPC1 prom act -4%, Rab9 prom act -9% and ELG1 genotox -7%.
Cc1cc(OCC(=O)OCC(=O)NCc2ccc3c(c2)OCO3)ccc1Cl was read as FLuc modulator -2%, NPC1 prom act -2%, Rab9 prom act -2% and ELG1 genotox 0%.
`CCc1nnc(NC(=O)CCC(=O)NCc2ccc(OC)cc2)s1` gave FLuc modulator -2%, NPC1 prom act 0%, Rab9 prom act 0% and ELG1 genotox -3%.
Screening COCCNC(=O)C(=O)Nc1c2c(nn1-c1ccccc1)CS(=O)(=O)C2 returned FLuc modulator 5%.
Screening COc1ccc(-c2nnc(NC(=O)c3c(OC)cccc3OC)s2)cc1 returned FLuc modulator inconclusive, NPC1 prom act 4%, Rab9 prom act 3% and ELG1 genotox -2%.
O=C(O)c1ccc(N/N=C/C=C/c2ccc([N+](=O)[O-])o2)cc1 was read as FLuc modulator 17µM*, NPC1 prom act -2%, Rab9 prom act 16% and ELG1 genotox 1%.
`O=C(Nc1ncc(Cc2ccccc2)s1)c1cccs1` gave FLuc modulator 1.1µM*, SMN2 splice up 4.5µM*, Luc counter 12%, NPC1 prom act 1.3µM*, Rab9 prom act 0.5µM* and ELG1 genotox inconclusive.
Screening CN(C)c1ccc(NC(=O)CSc2nnc(-c3cnccn3)n2C)cc1 returned FLuc modulator inconclusive, NPC1 prom act 6%, Rab9 prom act 1% and ELG1 genotox -5%.
`CC(C)CNC(=S)NC(=O)c1ccc(F)cc1` gave FLuc modulator 30µM*, SMN2 splice up inconclusive, Luc counter 2%, NPC1 prom act 22%, Rab9 prom act 17% and ELG1 genotox inconclusive.
Cc1nc(-c2cccc(NC(=O)c3cc4cc(Br)ccc4oc3=O)c2)cs1 was read as FLuc modulator -7%, SMN2 splice up -2%, Luc counter -5%, NPC1 prom act -3%, Rab9 prom act 1% and ELG1 genotox 1%.
`O=C(N/N=C/c1cccc2nccnc12)c1ccccc1O` gave FLuc modulator 11µM*, NPC1 prom act -7%, Rab9 prom act 3% and ELG1 genotox 12%.
For Cc1cc(Cl)c2oc(C(=O)NC3CCC(O)CC3)c(C)c2c1 (stereo not given) the results were FLuc modulator -18%, NPC1 prom act 3%, Rab9 prom act 9% and ELG1 genotox inconclusive.
For O=C(CN1CCCN(Cc2ccccc2Cl)S1(=O)=O)Nc1ccc2c(c1)OCCO2 the results were FLuc modulator -17%.
O=C(Nc1cccc(S(=O)(=O)Nc2ccccc2F)c1)c1ccc2ccccc2n1 was read as FLuc modulator 19µM*, SMN2 splice up -20%, Luc counter 0%, NPC1 prom act -7%, Rab9 prom act -8% and ELG1 genotox -14%.
Screening COC(=O)C1=C(C(=O)OC)[C@@H]2N(Cc3ccccc3)c3ccccc3[C@@]23C[C@@H](C(=O)OC)N(C(=O)c2ccco2)C3=N1 returned SMN2 splice up -3%[9.22 µM] and Luc counter 1%[7.66 µM].
Screening CCc1ccc(C(=O)/C=C2\Sc3ccccc3NC2=O)cc1 returned FLuc modulator 13µM*, Luc counter 2%, NPC1 prom act -1%, Rab9 prom act -5% and ELG1 genotox 11%.
